From PubChem
Only a selection was taken, and hits are over-represented in it overall.
Dicer processing: inhibitors of Dicer pre-microRNA processing, primary screen, biochemical, cat-ELCCA, chemiluminescence; AID 1347074, 2019; cat-ELCCA pre-miR-21 Dicer processing; active compounds read high; z-score at 25 µM; 47,000 compounds, 6% hits; in the data active = z-score above about 3, passing the limit was not always enough;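 note: higher signal means more uncleaved substrate so more Dicer inhibition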
Target sequence (Q9UPY3 whole entry, looked up): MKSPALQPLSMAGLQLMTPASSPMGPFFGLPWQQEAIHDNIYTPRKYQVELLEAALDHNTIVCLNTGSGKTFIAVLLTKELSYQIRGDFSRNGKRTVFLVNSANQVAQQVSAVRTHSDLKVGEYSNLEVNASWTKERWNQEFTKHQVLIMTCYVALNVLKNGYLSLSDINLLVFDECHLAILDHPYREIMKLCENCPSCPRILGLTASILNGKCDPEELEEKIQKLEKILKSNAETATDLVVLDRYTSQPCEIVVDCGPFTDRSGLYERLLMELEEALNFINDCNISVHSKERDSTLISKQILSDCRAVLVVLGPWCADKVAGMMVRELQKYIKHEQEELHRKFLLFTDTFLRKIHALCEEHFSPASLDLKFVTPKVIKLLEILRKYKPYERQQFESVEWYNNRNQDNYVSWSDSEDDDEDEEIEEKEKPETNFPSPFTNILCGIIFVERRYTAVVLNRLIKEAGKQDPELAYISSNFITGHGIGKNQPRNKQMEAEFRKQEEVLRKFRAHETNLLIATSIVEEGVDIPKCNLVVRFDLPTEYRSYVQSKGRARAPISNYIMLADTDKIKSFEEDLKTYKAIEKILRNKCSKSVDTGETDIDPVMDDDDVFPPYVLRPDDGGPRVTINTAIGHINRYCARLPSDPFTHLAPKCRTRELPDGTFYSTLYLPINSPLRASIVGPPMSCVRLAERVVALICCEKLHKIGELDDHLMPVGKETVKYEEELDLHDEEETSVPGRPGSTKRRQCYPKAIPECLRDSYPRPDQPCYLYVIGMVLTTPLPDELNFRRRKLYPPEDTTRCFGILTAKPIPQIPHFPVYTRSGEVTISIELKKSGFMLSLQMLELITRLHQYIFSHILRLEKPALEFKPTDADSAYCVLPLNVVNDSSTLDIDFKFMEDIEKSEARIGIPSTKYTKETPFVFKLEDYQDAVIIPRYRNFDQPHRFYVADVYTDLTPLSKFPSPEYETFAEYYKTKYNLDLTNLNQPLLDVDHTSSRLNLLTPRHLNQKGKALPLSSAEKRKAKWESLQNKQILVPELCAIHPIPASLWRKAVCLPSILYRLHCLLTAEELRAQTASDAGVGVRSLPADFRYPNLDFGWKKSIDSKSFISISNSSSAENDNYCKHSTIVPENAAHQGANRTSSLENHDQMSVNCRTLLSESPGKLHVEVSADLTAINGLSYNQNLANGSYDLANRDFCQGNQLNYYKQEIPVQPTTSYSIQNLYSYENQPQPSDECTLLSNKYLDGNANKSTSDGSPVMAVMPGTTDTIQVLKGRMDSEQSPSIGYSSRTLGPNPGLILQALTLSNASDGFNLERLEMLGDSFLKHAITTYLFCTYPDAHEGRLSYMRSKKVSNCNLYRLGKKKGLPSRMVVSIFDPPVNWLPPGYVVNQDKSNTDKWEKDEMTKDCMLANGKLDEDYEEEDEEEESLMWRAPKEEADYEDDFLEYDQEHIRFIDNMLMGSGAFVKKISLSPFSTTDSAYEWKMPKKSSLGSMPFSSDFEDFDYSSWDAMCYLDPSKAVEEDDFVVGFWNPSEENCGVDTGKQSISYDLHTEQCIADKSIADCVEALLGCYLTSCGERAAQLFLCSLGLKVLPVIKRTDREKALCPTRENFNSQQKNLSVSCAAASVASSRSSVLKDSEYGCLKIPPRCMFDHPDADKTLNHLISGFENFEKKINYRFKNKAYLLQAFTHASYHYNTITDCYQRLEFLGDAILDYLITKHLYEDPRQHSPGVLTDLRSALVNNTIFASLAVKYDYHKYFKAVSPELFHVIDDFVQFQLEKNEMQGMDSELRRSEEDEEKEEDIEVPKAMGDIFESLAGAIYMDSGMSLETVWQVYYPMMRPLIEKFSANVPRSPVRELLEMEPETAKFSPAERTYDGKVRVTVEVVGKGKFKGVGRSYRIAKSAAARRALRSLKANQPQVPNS
Of the large screens only hits and unclear results are named; the others gave an inactive call.

COC(=O)C1C(=O)NC(SCC(N)=O)=C(C#N)C1c1ccc(Cl)cc1 (configuration not stated)	none
Cc1ccc(-c2nc(NC(=O)CCC(=O)O)sc2C)cc1Cl	none
COc1ccccc1Nc1ncnc(-n2cccc2)n1	none
Oc1ccc2ccccc2c1CN1CCc2ccccc2C1	Dicer processing 3.6
CC(C)(C)NC(=O)c1cc2nc(-c3ccc(Br)cc3)cc(C(F)(F)F)n2n1	none
S=C(NNc1ccccc1)Nc1ccccc1Cl	none
Cn1c(=O)n(Cc2ccccc2Br)c2ccccc21	none
COc1ccc(OC)c(C2Nc3c(C)cccc3-c3cc(C)nn32)c1 (configuration not stated)	none
O=c1cc(NCCC2=CCCCC2)c2ccccc2o1	Dicer processing 3.5
CC(C)CNC(=O)c1sc(=S)n(-c2ccc(Cl)cc2)c1N	none
CC1=CC(C)(C)N(C(=O)Nc2ccc(C)cc2)c2ccc(C)cc21	none
O=C(Nc1cccc(Cl)c1)O/N=C1/CCCc2occc21	none
Clc1ccc(C2=NN3C(C2)c2ccccc2OC3c2ccncc2)cc1 (configuration not stated)	Dicer processing 6
Cc1c(C)c(C)c(CN)c(C)c1C	none
CC(C)(C)c1cc2nc(C(F)(F)F)cc(SCCO)n2n1	none
CCOC(=O)c1c(C)oc2ccc(O)c(CN(C)C)c12	Dicer processing 4
O=c1oc2c(Br)cc(NS(=O)(=O)c3ccc(Cl)cc3)cc2s1	Dicer processing 13
NC(=O)C12CC3CC(CC(Br)(C3)C1)C2	none
COc1cccc(CN2CCN(Cc3c[nH]c4ccccc34)CC2)c1OC	Dicer processing 3.4
O=C(c1ccc(Cl)cc1)n1c(=O)oc2ccccc21	none
CC(C)c1cc(C(C)C)c(S(=O)(=O)N2CCCC2)c(C(C)C)c1	none
O=c1c(O)c(-c2ccc(O)c(O)c2)oc2cc(O)cc(O)c12	none
c1ccc(Nc2nc(-c3cccs3)cs2)cc1	none
CC1CCN(c2nc3ccccc3nc2SCC(=O)NC2CC2)CC1	Dicer processing 3.1
CSc1sc(-c2ccnc(SCCS(=O)(=O)c3ccc(Cl)cc3)n2)c(-c2ccccc2)c1C#N	none
COc1cccc(C2C3=C(CC(c4ccccc4)CC3=O)Nc3ccccc3N2C(=O)C2CC2)c1 (configuration not stated)	Dicer processing 3.66
COc1ccc(N=C2SCC(=O)N2CCc2ccc(OC)c(OC)c2)cc1	none
COc1ccc(Nc2nc(Cl)nc(Nc3ccc(OC)cc3)n2)cc1	none
CCc1ccc(S(=O)(=O)Nc2cccc(S(N)(=O)=O)c2)cc1	none
COc1cc(/C=N/NC(=S)Nc2ccc(F)cc2)ccc1OS(C)(=O)=O	none
Cc1ccc(N2C(=O)SC(Nc3ccccc3C(=O)O)C2=O)cc1C (configuration not stated)	none
Cc1nn2c(=O)c(NC(=O)c3ccc(F)cc3)cnc2s1	none
CN(C)c1ncnc2c1[nH]c1ccccc12	Dicer processing 3.5
Cc1cc(Cl)ccc1NC(=S)NN	Dicer processing 3.4
CN(/N=C/Cc1nnnn1-c1ccc(Cl)cc1)c1ccccc1	none
Cc1oc2cc(O)ccc2c(=O)c1Oc1ccc(Cl)cc1	none
O=C1CCC2C(=O)N(CC(=O)N3CCCC3)C(=O)C2C1 (configuration not stated)	none
O=C(c1ccc2c(c1)CCO2)N1CCN(C(=O)c2ccc3c(c2)CCO3)CC1	none
COc1cccc(C2C(C(=O)OC(C)C)=C(C)NC3=C2C(=O)CC(c2cccs2)C3)c1OC (configuration not stated)	none
Cc1ccc(-n2c(=O)[nH]c3c(oc4nc(-c5ccccc5)cc(-c5ccccc5)c43)c2=O)cc1	none
CCOC(=O)c1cnc(Nc2ccccc2)nc1C(F)(F)F	none
Cn1c(=O)[nH]c(=O)c2c1nc(NCCO)n2CC(O)COc1ccccc1 (configuration not stated)	none
O=C1NC(=S)NC(=O)C1=C/C=C/c1c(O)[nH]c(=S)[nH]c1=O	none
COC(=O)c1cc(=O)nc(NC(=O)Nc2c(-c3c(Cl)cccc3Cl)noc2C)s1	none
Cc1ccc(S(=O)(=O)c2nc(-c3ccccc3)oc2N2CCOCC2)cc1	none
Cc1ccc2ncnc(NC(CC(C)C)C(=O)O)c2c1 (configuration not stated)	none
Fc1ccc(C2=NN(c3ccccc3)C(c3ccc(F)cc3)C2)cc1 (configuration not stated)	none
COC(=O)c1ccccc1NC1SC(=O)N(c2ccccc2)C1=O (configuration not stated)	none
Cc1cc(C)n2c(SC3CCCCC3NS(=O)(=O)c3ccccc3)nnc2n1 (configuration not stated)	none
CCOC(=O)COc1nc(-c2ccccc2)cc(-c2ccccc2)c1C#N	none
CCC(C(N)=O)(c1ccccc1)c1ccc([N+](=O)[O-])cc1 (configuration not stated)	none
Cn1nccc1NC(=O)c1ccccc1Cl	none
CSC(SC)=C(C#N)C(=O)c1cccc(C)c1	none
CC1=C(C(=O)OC(C)C)C(c2coc3ccccc3c2=O)C2=C(CC(c3cccs3)CC2=O)N1 (configuration not stated)	Dicer processing 3.27
CCOc1ccc(-c2cnc(NCc3cc(Cl)ccc3O)n2C)cc1	none
CC1CCc2c(sc3nc(-c4ccccc4)[nH]c(=O)c23)C1 (configuration not stated)	none
COc1ccc(-c2cc(C(F)F)n3ncc(C(=O)N4CCSCC4)c3n2)cc1	Dicer processing 3
COc1ccc(/C(O)=C2/C(=O)C(=O)N(CCCN(C)C)C23C(=O)N(C)c2ccccc23)cc1 (configuration not stated)	Dicer processing 3.72
c1ccc2c(c1)NC(c1ccc3nsnc3c1)c1cccn1-2 (configuration not stated)	none
Cc1ccccc1-c1n[nH]c(=S)o1	none
O=C1C=CC(=O)C2C3c4ccccc4C(c4ccccc43)C12 (configuration not stated)	none
N[C@@H](Cc1ccc([N+](=O)[O-])cc1)C(=O)O	none
Cc1ccc(S(=O)(=O)Nc2cc(C)ccc2C)cc1	none
O=C1CC(c2ccccc2)Cc2c1cnc1[nH]n(-c3ccccc3)c(=O)c21 (configuration not stated)	none
O=C(O)c1ccccc1N1C(=O)C2C3c4ccccc4C(c4ccccc43)C2C1=O (configuration not stated)	Dicer processing 4.62
CSc1c(CC(=O)Nc2ccccc2)n(C)c2ccccc12	Dicer processing 3.69
Oc1ccc(C2Oc3ccccc3C3CC(c4ccccc4O)=NN32)cc1 (configuration not stated)	Dicer processing 18.1
CCOC(=O)c1cc(C#N)c(Oc2cc(Cl)cc(Cl)c2)nc1C(F)(F)F	none
Cc1ccc(S(=O)(=O)NCc2cccnc2)c(C)c1	none
OC1CCCc2c1[nH]c1ccc(OCc3ccccc3)cc21 (configuration not stated)	none
Cc1onc(-c2c(Cl)cccc2Cl)c1C(=O)Oc1c(Cl)cncc1Cl	none
CCOC(=O)c1[nH]c2ccc(F)cc2c1N	none
CN(C)c1ccc(C=C2C(=O)N(c3ccccc3)C(=S)N(c3ccccc3)C2=O)cc1	none
COC(OC)c1nc(SCC(=O)Nc2cccc(Cl)c2)ncc1C(=O)O	none
COC(=O)C12CCC(=O)C(C(=O)OC)(CCC1=O)C2	none
CC(C)(C)c1cc2nc(C(F)(F)F)cc(Sc3ccc(Cl)cc3)n2n1	none
CCCNS(=O)(=O)c1ccc(C)c(-c2nnc3c4ccccc4c(C)nn23)c1	Dicer processing 4.3
O=c1c(-c2ccc(O)cc2)coc2cc(O)cc(O)c12	none
COCCCNC(=S)NNC(=O)c1ccc(C(F)(F)F)cc1	none
Cc1cc2oc(=O)cc(O)c2cc1C	none
O=C(CN1C(=O)CSC1=O)Nc1ccc(F)cc1	none
